Assay results reported in PubChem BioAssay (EPA / NIEHS).
Inconclusive results are not listed. Active and inactive are the calls of the source. How the source made its calls: active means hit-call score of the fitted dose curve at least 0.9, where 1 is the maximum; inconclusive means response in the unintended direction; inactive means score below 0.9.

Each compound was assayed against Glucocorticoid receptor (Homo sapiens) (UniProt P04150) (assay: ATG_GR_TRANS: Attagene TRANS-FACTORIAL HepG2 Assay for human Glucocorticoid Receptor (GR) (AID 2282978;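 further: activators score as hits since higher reporter transcript over DMSO is fitted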)). Details: HepG2 Attagene TRANS GR reporter, mRNA transcription.
Protocol: ATG_TRANS is a cell-based, multiplexed-readout assay that uses HepG2, a human liver cell line, with measurements taken at 24 hours after chemical dosing in a 24-well plate.ATG_GR_TRANS is one of 30 assay component(s) measured or calculated from the ATG_TRANS assay. It is designed to make measurements of mRNA induction, a form of inducible reporter, as detected with fluorescence intensity signals by Reverse transcription polymerase chain reaction (RT-PCR) and Capillary electrophoresis technology.Data from the assay component ATG_GR_TRANS was analyzed into 1 assay endpoint. This assay endpoint, ATG_GR_TRANS, was analyzed in the positive analysis fitting direction relative to DMSO as the negative control and baseline of activity. Using a type of inducible reporter, measures of mRNA for gain-of-signal activity can be used to understand the reporter gene at the transcription factor-level as they relate to the gene NR3C1. Furthermore, this assay endpoint can be referred to as a primary readout, because this assay has produced multiple assay endpoints where this one serves a reporter gene function. To generalize the intended target to other relatable targets, this assay endpoint is annotated to the nuclear receptor intended target family, where the subfamily is steroidal.
Human liver HepG2 cells are transiently transfected with multiple reporter transcription units (MRTUs) in 6-well plates using FuGene 6 reagent (Roche; 3 ml FuGene/1 mg DNA). The MRTU constructs are regulated by a cis-regulating element (promoter). […] A major difference between the CIS and TRANS system is that in CIS activities of endogenous TFs are measured, whereas the TRANS assay evaluates changes in activities of exogenous, chimeric NR-Gal4 proteins. […] At the end of 24 hour incubation, total RNA was isolated using TriZol reagent (Invitrogen). The isolated RNA is then reverse-transcribed using oligo(dT) primer and Mo-MLV reverse transcriptase (Invitrogen) with DNAse I (Ambion) treatment for 30 min. The one-tenth of the produced cDNA was amplified by PCR using Taq DNA polymerase (Invitrogen) and two reporter sequence-specific primers. The PCR products were fluorescently labeled by primer extension with 6-arboxyfluorescein (6-FAM) 5'-labeled reporter sequence-specific primer (2 min at 95 C, 20 s at 68 C and 10 min at 72 C) and these products were digested with 5U of HpaI (New England Biolabs) for 2h at 37 C. The fragments were purified using Qiaquick PCR columns (Qiagen), analyzed on an ABI 3130xL genetic analyzer (Applied Biosystems) with peak positions identified by using a set of X-rhodamine (ROX)-labeled MapMarker1000 molecular weight standards (BioVentures). The raw capillary electrophoresis data was processed using Attagraph software (Attagene).

Chain of Glucocorticoid receptor (Homo sapiens) (P04150 whole entry, looked up): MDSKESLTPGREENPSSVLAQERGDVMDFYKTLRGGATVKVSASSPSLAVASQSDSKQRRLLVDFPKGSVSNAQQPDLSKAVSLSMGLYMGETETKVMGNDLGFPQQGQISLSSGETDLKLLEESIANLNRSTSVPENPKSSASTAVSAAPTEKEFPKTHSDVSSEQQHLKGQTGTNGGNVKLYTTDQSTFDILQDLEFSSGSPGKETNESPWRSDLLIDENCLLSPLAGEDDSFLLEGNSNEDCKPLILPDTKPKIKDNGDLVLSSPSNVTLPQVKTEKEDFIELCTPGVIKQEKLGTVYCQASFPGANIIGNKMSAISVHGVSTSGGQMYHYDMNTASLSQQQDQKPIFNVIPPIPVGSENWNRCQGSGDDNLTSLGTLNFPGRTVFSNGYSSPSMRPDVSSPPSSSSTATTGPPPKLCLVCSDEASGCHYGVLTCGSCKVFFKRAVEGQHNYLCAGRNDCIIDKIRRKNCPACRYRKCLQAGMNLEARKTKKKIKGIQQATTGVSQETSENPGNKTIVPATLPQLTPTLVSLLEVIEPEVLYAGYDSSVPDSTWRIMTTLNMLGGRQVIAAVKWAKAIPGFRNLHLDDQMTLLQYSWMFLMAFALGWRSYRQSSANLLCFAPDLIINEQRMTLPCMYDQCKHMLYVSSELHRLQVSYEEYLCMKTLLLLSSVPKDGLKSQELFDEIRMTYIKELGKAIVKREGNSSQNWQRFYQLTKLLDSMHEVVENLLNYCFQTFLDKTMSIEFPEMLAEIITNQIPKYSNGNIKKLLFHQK

Row | Compound | outcome | AC50
1 | CC(C)=CCCC(C)=CC=O | inactive | 
2 | Nc1nc2ncc(CNc3ccc(C(=O)N[C@@H](CCC(=O)O)C(=O)O)cc3)nc2c(=O)[nH]1 | inactive | 
3 | COCCOCCOCCOC | inactive | 
4 | CCOc1cccc(-n2cc(C(=O)N3CCN(c4cc(C(=O)O)c5ccccc5c4)CC3)nc2-c2ccc(C)cc2)c1 | inactive | 
5 | CC1=CC(=O)CC(C)(C)C1 | inactive | 
6 | CCCCCCCCO | inactive | 
7 | CC(C)CC(C)(O)C#CC(C)(O)CC(C)C (stereo not given) | inactive | 
8 | CC(=O)c1ccc2c(c1)[C@H](NC(=O)c1ccc(F)cc1)[C@@H](O)C(C)(C)O2 | inactive | 
9 | C1=CCCC=CCCC=CCC1 | inactive | 
10 | Oc1ccc2c(c1)-c1ccccc1C2 | inactive | 
11 | CCCN(C1CCN(C(=O)C2CCNCC2)CC1)[C@@H]1CCc2ccc(OC)cc2C1 | inactive | 
12 | COc1cccc(-c2ccc(/C=C\CN3CCCCCC3)cc2Cl)c1 | inactive | 
13 | CC(O)CN(CCN(CC(C)O)CC(C)O)CC(C)O (stereo not given) | inactive | 
14 | CC(C)c1cccc(C(C)C)c1N1C(=O)c2ccc(O)cc2C1=O | inactive | 
15 | O=C(O)c1cc(N=Nc2ccc(S(=O)(=O)Nc3ccccn3)cc2)ccc1O | inactive | 
16 | CC(C)=CCC/C(C)=C/CO | inactive | 
17 | CC(C)CCCCCCCOC(=O)CCCCC(=O)OCCCCCCCC(C)C | inactive | 
18 | Cn1c(=O)cc(Oc2ccc(F)cc2F)c2cnc(NCC(C)(C)O)nc21 | inactive | 
19 | COc1ccc(/C=C/S(=O)(=O)NC(=O)c2ccc(C)cc2Cl)cc1 | inactive | 
20 | CC[C@H](C)C(=O)O[C@H]1C[C@@H](C)C=C2C=C[C@H](C)[C@H](CC[C@@H]3C[C@@H](O)CC(=O)O3)[C@H]21 | inactive | 

Row | Compound | outcome | AC50
21 | O=C(CCCCCCCCc1cccnc1)N1CCC(C=C(c2ccccc2)c2ccccc2)CC1 |  | 100 µM (active)
22 | CC(C)=CCC/C(C)=C\CO | inactive | 
23 | Cn1cnc([N+](=O)[O-])c1Sc1ncnc2nc[nH]c12 | inactive | 
24 | COc1ccc2sc(C(=O)Nc3nnn[nH]3)c(OC(C)C)c2c1 | inactive | 
25 | Cc1ccc(N)cc1O | inactive | 
26 | CC/C(=C\C(=N/O)C(N)=O)C(C)[N+](=O)[O-] (stereo not given) | inactive | 
27 | CCOC(=O)c1ccc(C2CCC(NC[C@H](O)COc3ccc(O)c(NS(C)(=O)=O)c3)CC2)cc1 (stereo not given in full) | inactive | 
28 | CCCC(=O)OCC | inactive | 
29 | CCC(C)(C)C(=O)O[C@H]1C[C@@H](C)C=C2C=C[C@H](C)[C@H](CC[C@@H]3C[C@@H](O)CC(=O)O3)[C@H]21 | inactive | 
30 | Cc1ccc(O)cc1 | inactive | 
31 | O=C(O)c1cccc(Oc2ccccc2)c1 | inactive | 
32 | O=c1[nH]c2ccc(S(=O)CCN3CCC(Cc4ccc(F)cc4)CC3)cc2o1 (stereo not given) | inactive | 
33 | CC(C)(O)c1coc(S(=O)(=O)NC(=O)Nc2c3c(cc4c2CCC4)CCC3)c1 | inactive | 
34 | NC(=O)NO | inactive | 
35 | COc1ccc(-n2nc(C(F)F)cc2-c2ccc(S(C)=O)cc2)cc1 (stereo not given) | inactive | 
36 | CC[C@H]1CC[C@H](NCc2cc3c(cc2OC)[C@H]2C[C@H]2C(=O)N3C)[C@H](c2ccccc2)N1 | inactive | 
37 | CCCCC(CC)COC(=O)CCCCCCCCC(=O)OCC(CC)CCCC (stereo not given) | inactive | 
38 | Cc1[nH]cnc1C[C@H]1CCc2c(C)c3ccccc3n2C1=O | inactive | 
39 | O=C1CCC(N2C(=O)c3ccccc3C2=O)C(=O)N1 (stereo not given) | inactive | 
40 | COCCOc1cc2cc(C(=O)NC3CCN(C(C)C)CC3)n(CC(=O)Nc3ccc(Cl)cn3)c2cn1 | inactive | 
